From PubChem
JMJD2A Tudor inh: JMJD2A Tudor domain (human) inhibition | O75164 | AlphaScreen JMJD2A-Tudor / H3K4me3 peptide binding | Potency, µM (highest dose often 114 µM), without a hit: top-dose activity change, negative = inhibition, hits mostly inhibitors | actives 4.4% (n = 390,000); further: on the % scale 0 is the no-effect control and ±100 the full control effect; nearly all actives have a fitted effect of over 50% in size
Target sequence (O75164 whole entry, looked up, the tested form may be a part): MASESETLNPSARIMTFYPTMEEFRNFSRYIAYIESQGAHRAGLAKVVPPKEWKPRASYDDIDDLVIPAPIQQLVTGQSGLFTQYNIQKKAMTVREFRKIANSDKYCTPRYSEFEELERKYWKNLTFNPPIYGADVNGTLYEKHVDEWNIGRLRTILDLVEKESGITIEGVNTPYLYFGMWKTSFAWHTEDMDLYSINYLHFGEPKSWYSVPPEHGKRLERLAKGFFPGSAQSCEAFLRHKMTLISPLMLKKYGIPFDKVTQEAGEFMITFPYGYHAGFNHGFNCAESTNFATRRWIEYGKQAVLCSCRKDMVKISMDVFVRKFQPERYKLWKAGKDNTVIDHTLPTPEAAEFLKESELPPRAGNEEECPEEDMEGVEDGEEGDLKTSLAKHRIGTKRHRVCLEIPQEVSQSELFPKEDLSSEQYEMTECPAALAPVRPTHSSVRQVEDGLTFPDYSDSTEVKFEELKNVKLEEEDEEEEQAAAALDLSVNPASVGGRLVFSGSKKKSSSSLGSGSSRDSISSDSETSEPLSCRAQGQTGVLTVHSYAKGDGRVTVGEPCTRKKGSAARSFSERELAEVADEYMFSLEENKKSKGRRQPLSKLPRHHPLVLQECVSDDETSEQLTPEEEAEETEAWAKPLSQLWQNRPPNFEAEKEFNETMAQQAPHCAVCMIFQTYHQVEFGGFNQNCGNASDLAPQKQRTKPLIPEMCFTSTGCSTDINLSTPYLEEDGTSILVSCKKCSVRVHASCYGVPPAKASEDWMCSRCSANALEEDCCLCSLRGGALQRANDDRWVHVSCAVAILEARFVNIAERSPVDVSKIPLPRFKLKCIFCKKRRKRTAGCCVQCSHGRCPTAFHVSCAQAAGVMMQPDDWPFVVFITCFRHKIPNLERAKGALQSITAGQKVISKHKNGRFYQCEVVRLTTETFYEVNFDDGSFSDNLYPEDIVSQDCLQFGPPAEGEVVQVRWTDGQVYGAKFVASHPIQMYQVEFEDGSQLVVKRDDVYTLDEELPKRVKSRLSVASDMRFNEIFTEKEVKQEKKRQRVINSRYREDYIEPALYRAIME
L3MBTL1 inh: L3MBTL1 (human) inhibition | Q9Y468 | Potency, µM (doses to about 57.1 µM), for inactives: at the top dose activity, negative = inhibition, hits mostly inhibitors | AID 485360 | actives 0.66% (n = 230,000) | AlphaScreen L3MBTL1–H3K9me1 peptide binding; further: on the % scale 0 is the no-effect control and ±100 the full control effect; nearly all actives have a fitted effect of over 60% in size
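Read-out is AlphaScreen signal from streptavidin donor and nickel chelate acceptor beads (10 ug/mL final each) bridging L3MBTL1 (50 nM) and biotinylated K9-monomethylated H3(1-15) peptide (75 nM), after 30 min compound exposure at room temperature.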
G9a block: G9a (human) methyltransferase inhibition. Q96KQ7. G9a H3K9 monomethylation, AlphaScreen, 2 h. Potency, µM (titrated, usually from 102 µM), for the others: top-dose activity, negative = inhibition, usual class: inhibitors. actives 8.8% (n = 350,000). AID 504332; further: on the % scale 0 is the no-effect control and ±100 the full control effect; nearly all actives have a fitted effect of over 75% in size
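Signal arises when biotinylated H3K9 peptide, once monomethylated, bridges streptavidin donor and antibody-captured acceptor beads. Enzyme at 20 nM was preincubated 15 min with test compounds; peptide 500 nM and SAM 20 uM then reacted for 2 h.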
Sfp inh: inhibitors of Bacillus subtilis Sfp phosphopantetheinyl transferase; Q9F4F7; Biochemical Sfp PPTase activity, qHTS; Potency, µM, for inactives: largest response in the series, negative = inhibition, usual class: inhibitors; actives 3.5% (n = 310,000);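 further: the enzyme is Sfp with the accession as filed and its product quenches rhodamine fluorescence; 0% = enzyme reaction without inhibitor and -100% = no enzyme wells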
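Step 1, compound plus 15 nM Sfp-PPTase, 15 min, room temperature. Step 2, add rhodamine-CoA (5 uM) and BHQ-2-YbbR (12.5 uM). Step 3, read 525/598 nm fluorescence at 0 and 30 min.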
HP1b binding inh: HP1-beta chromodomain-methylated histone interaction inhibition | P83916 | AlphaScreen HP1-beta / biotin-H3K9me3 peptide binding | Potency, µM (top dose mostly 114 µM), inactives show at the top dose activity change, negative = inhibition, usual class: inhibitors | actives 0.56% (n = 390,000); further: nearly all actives have a fitted effect of over 70% in size
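Compound inhibition of the preformed complex between 50 nM HP1-beta and 50 nM biotinylated H3K9me3 peptide was read by AlphaScreen. Buffer was PBS pH 7.4 with 0.01% Tween-20. Incubations ran 30 min at room temperature, with 10 ug/mL donor/acceptor beads.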
BAZ2B block: blocks human BAZ2B | Potency, µM (titrated, usually from 114 µM), without a hit: at the top dose activity change, negative = inhibition, usual class: inhibitors | AlphaScreen BAZ2B-H3K14Ac peptide displacement | Q9UIF8 | actives 4.4% (n = 360,000) | AID 504333; further: on the % scale 0 is the no-effect control and ±100 the full control effect; nearly all actives have a fitted effect of over 60% in size
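Multi-concentration screen (max 110 uM) measuring displacement of acetylated histone H3 peptide from BAZ2B by AlphaScreen, using 50 nM protein, 50 nM peptide and 10 ug/mL streptavidin donor plus Ni-chelate acceptor beads.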
* = called active by the depositor; ? = inconclusive; nt = no result given; [ ] = dose if it differs, or a comment. In the library only some 12% were active in any assay of this set; here they are far more common. The call rests on the fitted dose curve; in most records, active means well fitted curve in the direction sought with a large enough effect; inconclusive means small, poorly fitted or top-dose-only effect, or another doubt; inactive means no such curve, though single readings can be large; an effect the other way counts as inactive or inconclusive. Potency means the concentration at half of the fitted maximal effect.

SMILES	JMJD2A Tudor inh	L3MBTL1 inh	G9a block	Sfp inh	HP1b binding inh	BAZ2B block
CCOc1ccc(NC(=O)COc2ccc(C(=O)NCc3cccc(OC)c3)cc2OC)cc1	-11%	?	?	nt	34%	7%
N=C1/C(=C/c2cccn2Cc2ccc(Cl)cc2)C(=O)N=C2SC=CN12	-17%	-4%	7%	40µM*	-9%	?
CC(=O)N/C(=N/c1nc(C)cc(C)n1)Nc1ccc(NC(C)=O)cc1	-3%	-10%	-5%[12.7 µM]	3%	18%	3%
N#CC1=C(Nc2ccccc2Cl)SC(c2ccccc2O)NC1=O (stereo not given)	?	60%	14%[2.33 µM]	13µM*	4%	-2%
O=S(=O)(c1ccc(C(F)(F)F)cc1)N1CCN(S(=O)(=O)c2ccc3c(c2)OCCO3)CC1	-14%	nt	nt	nt	nt	nt
C1=C(CCNc2ncnc3c2[nH]c2ccccc23)CCCC1	-34%	-14%	56µM*	56µM*	-17%	?
Cc1ccc(-n2c(C3CC3c3ccc(Cl)cc3)n[nH]c2=S)cc1 (stereo not given)	-27%	nt	2µM*	0%	17%	-28%
COc1cc(/C=N/N=C(\N)c2nonc2N)ccc1O	-23%	nt	1%	-1%	-29%	12%
COc1ccc(C(=O)/C(C#N)=N/Nc2cccc([N+](=O)[O-])c2)cc1	?	-28%	?	-10%	?	40µM*
COc1ccccc1C(=O)OCC(=O)NC12CC3CC(CC(C3)C1)C2	-1%	2%	?	nt	5%	9%
CCOc1ccc(C2/C(=C(/O)c3ccc(S(=O)(=O)N4CCCCC4)cc3)C(=O)C(=O)N2CCCOC)cc1OC (stereo not given)	-4%	nt	79µM*	-12%	35%	-22%
COc1ccc(N2CCN(C(=O)COC(=O)CCOc3cc(C)ccc3C)CC2)cc1	-10%	-15%	10µM*	nt	-36%	-26%
O=C(Oc1csc(=S)n1C(=O)c1ccccc1)c1ccccc1	35µM*	nt	1µM*	40µM*	50µM*	?
O=C1CCCc2c1cc(-c1ccccc1)n2-c1ccc(O)cc1	-6%	-12%	4%	5%	29%	-6%
CCCCNCCOCCOc1ccc(F)cc1	5µM*	8%	11µM*	-5%	?	79µM*
CCOc1nc(C#N)nc(N2CCOCC2)n1	10%[57.1 µM]	nt	nt	nt	15%[57 µM]	nt
CCN(c1ccc(OC)cc1)S(=O)(=O)c1ccc2c(c1)CC(C)N2C(=O)C1CC1 (stereo not given)	5%	nt	-13%[59 µM]	5%	27%	-18%
Cc1ccc(/C=C/C(=O)O)cc1S(=O)(=O)N1CCCCC1	-7%	12%	9%[59 µM]	13%	65%	2%
CC(C)(CN1CCc2ccccc2C1)NS(=O)(=O)c1ccccc1	3.2µM*	4%	10µM*	-17%	?	-31%
O=C(CCc1ccc(Oc2cc([N+](=O)[O-])cc([N+](=O)[O-])c2)cc1)N1CCCCCC1	40µM*	?	?	18µM*	?	25µM*
COc1cccc(NC(=O)C(NCCC(C)C)c2ccccc2)c1 (stereo not given)	42%	nt	20%	-1%	23%	1%
COc1ccc(-c2nc3sc(CCNC(=O)Cc4ccc(F)cc4)c(C)n3n2)cc1	-12%	nt	-13%[59 µM]	nt	38%	-1%
COC(=O)C1=C(C)N(Cc2ccc(C)cc2)C(=O)/C1=C\c1ccc(O)c(OC)c1	25µM*	-20%	19%[2.33 µM]	50µM*	22µM*	50µM*
CCOC(=O)c1[nH]cnc1C(=O)Nc1ccncc1	28µM*	nt	?	-6%	1%	50µM*
Cc1ccc(NC(=O)c2cc(S(=O)(=O)N(C)C3CCCCC3)ccc2F)cc1C	-5%	nt	11%[59 µM]	nt	36%	9%
SMILES	JMJD2A Tudor inh	L3MBTL1 inh	G9a block	Sfp inh	HP1b binding inh	BAZ2B block
O=S(=O)(c1ccc(F)cc1)N1CCN(Cc2cc3c(cc2Br)OCCO3)CC1	-2%	-6%	17%[2.33 µM]	nt	47%	1%
C=CCC(C)(O)c1ccccc1 (stereo not given)	nt	nt	nt	-4%	nt	nt
O=C(NNc1c(Cl)cccc1Cl)c1cccs1	?	-8%	11µM*	6%	14%	25%
Cc1nn(-c2ccc(N3CCCC3)nn2)c(C)c1CCC(=O)NCc1ccccc1F	-8%	nt	7%[59 µM]	nt	29%	-12%
CC1Cc2nc(SCC(=O)NC3CCCCC3)n(C)c(=O)c2S1 (stereo not given)	-26%	-6%	-26%[59 µM]	20µM*	33%	7%
Cc1ccc(Cc2nc3ccccc3nc2SCC(=O)N2CCc3ccccc32)cc1	-10%	nt	-5%[59 µM]	nt	18%[57 µM]	9%
CCOCCOC(=O)C1=C(C)Nc2ccc(C)cc2S1	14µM*	0%	16µM*	?	-43%	?
Cc1ccc(CSc2nnc(-c3ccc4c(c3)OCO4)o2)cc1	11%	nt	5%[59 µM]	-12%	30%	10%
CCCNS(=O)(=O)c1cc(-c2nnc3c4ccccc4c(C)nn23)ccc1OC	0%	nt	5%[59 µM]	nt	24%	-2%
CN(C)c1ccc(NC(=O)/C=C/c2c(Cl)cccc2Cl)cc1	-34%	-3%	1.8µM*	17%	?	?
COc1ccc(/C=C2\CCCCC2=O)cc1	-7%	nt	nt	nt	18%	nt
CCOC(=O)c1cc(-c2ccccc2)sc1N	?	-10%	8.9µM*	22µM*	?	?
CCOC(=O)CNC(=S)N(CCCN1CCN(C)CC1)Cc1cccs1	1%	nt	17%	8%	21%	1%
CN(c1ccccc1)c1nc(N)c([N+](=O)[O-])c(N2CCOCC2)n1	-22%	2%	?	7%	?	-9%
CCc1ccc(N=C2NC(=O)/C(=C/c3cc(OC)c(O)c(OC)c3)S2)cc1	-22%	-5%	?	-11%	12%	?
COc1cc(C2c3c(-c4ccccc4O)n[nH]c3C(=O)N2Cc2ccco2)cc(OC)c1OC (stereo not given)	-10%	nt	nt	-4%	36%	-15%
C#C[C@]1(OC(C)=O)CC[C@H]2[C@@H]3CCC4=C/C(=N/O)CC[C@@H]4[C@H]3CC[C@@]21CC	nt	nt	-43%[12.7 µM]	79µM*	nt	nt
C=CC1=C2C=C(C3CC3)N(C3CCCC3)C=C2C(=O)C(C)(OC(=O)c2ccco2)C1=O (stereo not given)	nt	nt	nt	0%	nt	nt
COc1cc2nc(Nc3ccc(F)cc3)nc(N)c2cc1OC	-19%	nt	79µM*	?	28%	-24%
COC(=O)CCCCCCCCCC[N+]1(C)CCCCC1	?	14%	16µM*	1%	13%	-35%
Fc1ccc(-n2c(CN3CCCCC3)n[nH]c2=S)cc1	?	-5%	45µM*	-13%	41%	-11%
Cc1cccc(C(=O)NC(=S)NNC(=O)Cc2ccccc2)c1	-30%	19%	7.1µM*	13%	1%[57 µM]	2%
